rCAG binder = r(CAG) repeat RNA binding | inhibition, % at 3 µM | hit rate 1.3% among 370,000 | TO-PRO-1 dye displacement fluorescence;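 active = inhibition above the plate cutoff, the mean of all test compounds on that plate plus 3 SD, cut at about 35% in these data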;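 note: 0% = DMSO alone and 100% = 100 µM mitoxantrone as full dye displacement; higher means more dye released from RNA so lower well fluorescence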
PRMT1 FP inh = blocks human protein arginine methyltransferase 1; recombinant PRMT1, activity-based probe fluorescence polarization; inhibition, % at 2.79 µM; hit rate 1.3% among 370,000; AID 652257;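 active = inhibition above about 21% made by adding two undisclosed values, limit read from the data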
Target sequence (Q99873 whole entry, looked up): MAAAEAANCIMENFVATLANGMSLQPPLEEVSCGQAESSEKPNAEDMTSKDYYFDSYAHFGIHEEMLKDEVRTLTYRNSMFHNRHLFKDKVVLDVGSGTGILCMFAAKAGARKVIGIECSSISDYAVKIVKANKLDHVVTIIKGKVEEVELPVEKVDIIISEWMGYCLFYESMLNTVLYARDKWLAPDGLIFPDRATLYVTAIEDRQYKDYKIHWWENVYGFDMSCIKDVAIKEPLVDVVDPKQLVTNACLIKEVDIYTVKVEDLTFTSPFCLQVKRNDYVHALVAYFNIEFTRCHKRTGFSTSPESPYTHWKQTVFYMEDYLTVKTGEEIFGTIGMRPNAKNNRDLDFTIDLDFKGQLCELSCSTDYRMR
Rtt109 HAT inh = blocks Candida albicans Rtt109/Vps75 acetyltransferase activity; purified Rtt109/Vps75, ThioGlo CoA-SH fluorescence, 4 h; inhibition, % at 34.9 µM; hit rate 0.16% among 330,000; AID 540336;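 active = inhibition of at least 50% in every replicate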
ALR H2O2 inh = human ALR oxidase inhibition via reduced H2O2; purified ALR, DTT oxidation, H2O2 HRP-luminol luminescence; AID 485317; P55789; hit rate 3.8% among 290,000; inhibition, % (no concentration beside the values);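 active = mean replicate inhibition above about 79%, with every replicate also reaching it, limit read from the data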
ABHD5 PLIN5 PPI = ABHD5-PLIN5 protein interaction inhibition; Q00G26+Q8WTS1; Split G. princeps luciferase complementation, luminescence, 4 h; inhibition, % at 4 µM; hit rate 0.78% among 360,000; AID 602281;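 active = inhibition above the mean inhibition across every tested compound plus 3 SD, cut at about 22% in these data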;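 note: 0% = DMSO only wells and the 100% control is not disclosed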
LANA-H2B inh = blocks KSHV LANA binding to histone H2A/H2B | inhibition, % (no concentration beside the values) | cell-free LANA-H2A/H2B peptide, fluorescence polarization | AID 2629 | Q9QR71 | hit rate 0.6% among 320,000; in the data active = inhibition mostly above about 10%, no sharp cut-off; inactive = mostly below about 6.7%
An asterisk follows results filed as active; / = no result given. A selection: hits, their analogues and other compounds. The true share with any hit is near 5.9%.

SMILES | rCAG binder | PRMT1 FP inh | Rtt109 HAT inh | ALR H2O2 inh | ABHD5 PLIN5 PPI | LANA-H2B inh
COc1ccc(Sc2ccc(/C=C3\C(=O)NN(c4ccccc4)C3=O)o2)cc1 | 25.6 | 5.7 | 0.5 | 45.7 | -5.6 | 0.7
Cc1cc(C)cc(N(CC(=O)NC2CCC(C)CC2)S(=O)(=O)c2ccc(C)c(C)c2)c1 (centres undefined) | 1.0 | -1.3 | / | / | / | /
Cc1ccc(CN2CC(N3CCCC3)CS2(=O)=O)cc1 (centres undefined) | 0.4 | 2.1 | / | / | 2.3 | /
Cc1cc(=O)[nH]c(SCC(=O)Nc2ccc(F)c(F)c2)n1 | 4.0 | 3.0 | / | / | / | /
CCCc1cc(-c2n[nH]c(=S)n2C(C)c2ccccc2)cs1 (centres undefined) | 4.8 | 7.4 | 14.0 | 14.7 | -5.8 | 4.0
CC(=O)Nc1ccc(Nc2c3c4c(cccc4n(C)c2=O)C(=O)c2ccccc2-3)cc1 | -97.3 | 71.3* | / | 5.2 | 18.0 | 21.7
C[C@@H]1CN([C@@H](C)CO)C(=O)CCCn2cc(nn2)CO[C@H]1CN(C)C(=O)Nc1ccc2c(c1)OCO2 | -1.2 | 2.6 | / | / | / | /
CCN(C)C(=O)CNc1nnnn1-c1ccccc1 | 0.1 | -2.6 | / | / | / | /
CC(NC(=O)C(=O)N1CCOCC1)C(c1cccs1)N1CCN(c2ccccc2)CC1 (centres undefined) | -3.8 | 4.7 | 10.7 | 98.2* | -0.4 | -2.2
COc1ccc2[nH]c3c(c2c1)CCN1C(=O)C(CC(=O)NCCc2ccccn2)C[C@H](C(=O)N2CCOCC2)[C@@]31CCC1CCCC1 (some centres undefined) | 1.0 | 1.9 | 1.8 | / | 1.5 | /
CN1CCN(c2ccc3c(c2)Oc2ccccc2CN(Cc2cn(Cc4ccc(C(F)(F)F)cc4)nn2)S3(=O)=O)CC1 | 6.9 | -4.1 | / | / | / | /
CCC(C)c1c(O)nc(SCc2ccccc2)[nH]c1=O (centres undefined) | -0.3 | 2.7 | -0.5 | 98.6* | -0.7 | -0.3
Nc1ccc2nc(-c3ccc(N)c(Cl)c3)[nH]c2c1 | 15.4 | 6.2 | 3.5 | 99.0* | 4.9 | -2.5
Nc1ccc2[nH]c(=S)[nH]c2c1 | 1.4 | 5.1 | 3.1 | / | 0.0 | /
COc1ccc(CSC2=NCCN2)cc1Br | 2.1 | -1.6 | 5.0 | 98.9* | -3.1 | 1.0
Cc1ccccc1-c1nc(CS(=O)(=O)CC(=O)NCCCN2CCCC2=O)c(C)o1 | 0.8 | 1.4 | 0.3 | 6.9 | -1.2 | -4.2
COCCNC(=O)c1c[nH]c2cc(OC)c(OC)cc2c1=O | 0.9 | 24.6* | -1.2 | -0.7 | 0.4 | 1.8
COc1cc(CNc2cccc3c2S(=O)(=O)N([C@H](C)c2ccccc2)C[C@@H](COCc2ccccc2)O3)cc(OC)c1OC | 8.1 | 0.1 | / | / | / | /

Screening results as filed in PubChem.
